Screening results: PubChem BioAssay, National Center for Advancing Translational Sciences (NCATS)
BAZ2B inh: qHTS Assay for Inhibitors of BAZ2B | Bromodomain adjacent to zinc finger domain protein 2B (Homo sapiens), Q9UIF8 | AlphaScreen BAZ2B-H3K14Ac peptide displacement | Potency, µM (highest dose often 114 µM), inactives show at the highest dose activity change, negative = inhibition, hits mostly inhibitors | hit rate 4.4% among 360,000 | AID 504333, 2011; also: % is scaled to controls: 0 for no effect and ±100 for the full control effect; nearly all actives have a fitted effect of over 60% in size
Target sequence (Q9UIF8 whole entry, looked up, the tested form may be a part): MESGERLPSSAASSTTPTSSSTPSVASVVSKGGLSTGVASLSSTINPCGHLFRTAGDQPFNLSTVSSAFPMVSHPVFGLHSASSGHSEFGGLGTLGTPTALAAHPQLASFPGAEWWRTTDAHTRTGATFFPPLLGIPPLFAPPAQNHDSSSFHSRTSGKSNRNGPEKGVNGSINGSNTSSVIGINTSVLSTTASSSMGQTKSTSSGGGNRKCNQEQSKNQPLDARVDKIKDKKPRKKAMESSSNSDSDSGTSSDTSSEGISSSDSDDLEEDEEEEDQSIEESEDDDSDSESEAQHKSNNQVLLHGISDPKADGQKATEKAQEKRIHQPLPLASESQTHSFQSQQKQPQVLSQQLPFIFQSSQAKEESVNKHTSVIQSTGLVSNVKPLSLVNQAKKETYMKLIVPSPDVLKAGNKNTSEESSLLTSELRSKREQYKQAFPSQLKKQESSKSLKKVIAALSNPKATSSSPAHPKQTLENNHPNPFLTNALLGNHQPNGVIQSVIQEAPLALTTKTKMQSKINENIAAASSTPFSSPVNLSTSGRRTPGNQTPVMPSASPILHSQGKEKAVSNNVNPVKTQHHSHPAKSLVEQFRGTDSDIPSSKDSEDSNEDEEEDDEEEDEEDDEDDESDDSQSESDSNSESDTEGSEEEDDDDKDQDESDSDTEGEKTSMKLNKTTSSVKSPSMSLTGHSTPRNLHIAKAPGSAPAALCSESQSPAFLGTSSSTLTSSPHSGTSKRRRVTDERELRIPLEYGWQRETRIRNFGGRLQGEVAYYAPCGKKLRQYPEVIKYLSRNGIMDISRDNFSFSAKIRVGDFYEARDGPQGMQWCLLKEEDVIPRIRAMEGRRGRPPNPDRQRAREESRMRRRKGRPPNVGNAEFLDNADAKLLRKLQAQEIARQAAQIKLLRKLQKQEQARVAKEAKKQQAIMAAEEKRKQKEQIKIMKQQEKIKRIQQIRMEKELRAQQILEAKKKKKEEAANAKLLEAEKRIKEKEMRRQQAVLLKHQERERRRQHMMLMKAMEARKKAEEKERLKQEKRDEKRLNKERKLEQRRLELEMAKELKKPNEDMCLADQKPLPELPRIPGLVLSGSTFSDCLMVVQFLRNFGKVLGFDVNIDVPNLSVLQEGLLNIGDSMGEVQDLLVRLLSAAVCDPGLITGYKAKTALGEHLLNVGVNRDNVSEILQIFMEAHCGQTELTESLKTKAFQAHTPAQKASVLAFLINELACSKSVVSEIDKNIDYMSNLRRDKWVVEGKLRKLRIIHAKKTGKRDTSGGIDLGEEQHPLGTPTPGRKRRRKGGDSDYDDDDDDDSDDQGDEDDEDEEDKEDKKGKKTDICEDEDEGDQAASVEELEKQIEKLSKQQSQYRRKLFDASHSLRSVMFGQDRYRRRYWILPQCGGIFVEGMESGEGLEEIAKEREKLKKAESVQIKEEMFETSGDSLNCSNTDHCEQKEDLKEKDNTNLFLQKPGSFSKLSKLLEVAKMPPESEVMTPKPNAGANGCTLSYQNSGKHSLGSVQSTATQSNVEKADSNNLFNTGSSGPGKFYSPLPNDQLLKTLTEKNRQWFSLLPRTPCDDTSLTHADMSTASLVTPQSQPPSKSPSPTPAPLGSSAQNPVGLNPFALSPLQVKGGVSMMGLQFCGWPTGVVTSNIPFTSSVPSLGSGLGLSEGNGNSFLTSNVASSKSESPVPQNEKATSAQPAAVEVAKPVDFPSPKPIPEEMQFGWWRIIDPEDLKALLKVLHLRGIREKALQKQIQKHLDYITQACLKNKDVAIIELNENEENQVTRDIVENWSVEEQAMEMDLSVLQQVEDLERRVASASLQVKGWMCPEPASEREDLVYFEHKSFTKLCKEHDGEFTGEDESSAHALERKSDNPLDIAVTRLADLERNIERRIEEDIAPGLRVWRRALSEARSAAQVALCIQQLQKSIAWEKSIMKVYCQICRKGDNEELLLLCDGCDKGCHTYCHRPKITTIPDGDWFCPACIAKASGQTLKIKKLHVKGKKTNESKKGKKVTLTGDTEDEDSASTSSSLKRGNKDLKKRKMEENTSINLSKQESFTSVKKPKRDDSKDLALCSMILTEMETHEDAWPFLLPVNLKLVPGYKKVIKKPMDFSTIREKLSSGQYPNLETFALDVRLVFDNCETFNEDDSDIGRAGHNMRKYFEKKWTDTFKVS
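BAZ2B (50 nM) with biotin-H3(5-23)K14Ac peptide (50 nM) in PBS pH 7.4, 0.01% Tween-20, preformed 30 min, then compound 30 min at room temperature; top concentration 110uM. AlphaScreen streptavidin donor/nickel chelate acceptor beads (10 ug/mL final), 20 min dark, signal read.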
HP1b binding inh: HTS for Inhibitors of HP1-beta Chromodomain Interactions with Methylated Histone Tails; Chromobox protein homolog 1 (Homo sapiens), P83916; AlphaScreen HP1-beta / biotin-H3K9me3 peptide binding; Potency, µM (top dose mostly 114 µM), for the others: at the highest dose activity change, negative = inhibition, usual class: inhibitors; hit rate 0.56% among 390,000; AID 540317, 2011; also: nearly all actives have a fitted effect of over 70% in size
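HP1-beta protein (50 nM final) preincubated 30 min at room temperature with biotinylated H3(1-18)K9me3 peptide (50 nM) in PBS pH 7.4, 0.01% Tween-20, then compound added for 30 min. AlphaScreen streptavidin donor/nickel chelate acceptor beads (10 ug/mL final), 30 min dark, luminescence read.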
Sfp PPTase inh: qHTS Assay for Inhibitors of Bacillus subtilis Sfp phosphopantetheinyl transferase (PPTase); 4'-phosphopantetheinyl transferase ffp (Bacillus subtilis), Q9F4F7; Biochemical Sfp PPTase activity, qHTS; Potency, µM, for inactives: largest response in the series, negative = inhibition, most hits filed as inhibitors; hit rate 3.5% among 310,000; AID 1490, 2009;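 also: the enzyme is Sfp with the accession as filed and its product quenches rhodamine fluorescence; 0% = enzyme reaction without inhibitor and -100% = no enzyme wells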
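Reaction rates are the 30-min fluorescence difference (ex 525, em 598 nm) in wells containing 15 nM Sfp, 5 uM rhodamine-CoA and 12.5 uM BHQ-2-YbbR at pH 7.6 with 10 mM MgCl2.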
G9a block: qHTS Assay for Inhibitors of Histone Lysine Methyltransferase G9a. Histone-lysine N-methyltransferase EHMT2 (Homo sapiens), Q96KQ7. G9a H3K9 monomethylation, AlphaScreen, 2 h. Potency, µM (highest dose often 102 µM), without a hit: at the top dose activity, negative = inhibition, hits mostly inhibitors. hit rate 8.8% among 350,000. AID 504332, 2011; also: % is scaled to controls: 0 for no effect and ±100 for the full control effect; nearly all actives have a fitted effect of over 75% in size
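Quantitative HTS format: methyltransferase activity on a biotin-tagged H3K9 peptide is measured by AlphaScreen, using a rabbit anti-monomethyl-H3K9 antibody with streptavidin donor and anti-IgG acceptor beads. Final levels are 20 nM enzyme, 500 nM peptide, 20 uM SAM; 2 h RT.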
JMJD2A Tudor inh: qHTS Assay for Inhibitors of JMJD2A-Tudor Domain | Potency, µM (doses to about 114 µM), for the others: at the highest dose activity change, negative = inhibition, actives largely listed as inhibitors | AlphaScreen JMJD2A-Tudor / H3K4me3 peptide binding | hit rate 4.4% among 390,000; also: % is scaled to controls: 0 for no effect and ±100 for the full control effect; nearly all actives have a fitted effect of over 50% in size
* = called active by the depositor; ? = inconclusive; . = no result given; [ ] = dose if it differs, or a comment. Rows were chosen to be rich in hits. Some 12% of all compounds tested hit in one or more screens of this group. Calls follow the shape of the dose curve; as a rule, active = well fitted curve in the direction sought with a large enough effect; inconclusive = small, poorly fitted or top-dose-only effect, or another doubt; inactive = no such curve, though single readings can be large; an effect the other way counts as inactive or inconclusive. Potency is read from the fitted curve at half-maximal effect.

SMILES	BAZ2B inh	HP1b binding inh	Sfp PPTase inh	G9a block	JMJD2A Tudor inh
COc1cc(/C=C2\SC(=S)N(C(C(=O)O)c3ccccc3)C2=O)cc(OC)c1OC (stereo not given)	?	-16%	50µM*	?	-31%
CCN(CC)c1ccc(C=Nc2ccc(N(C)C)cc2)c(O)c1	32µM*	?	50µM*	0.56µM*	56µM*
COc1cc(/C=C2/SC(=S)N(CC(=O)O)C2=O)ccc1OCC(=O)Nc1ccc(C)c(C)c1	1%	.	-17%	.	.
Cc1ccc(N2CCn3c2nc2c3c(=O)n(Cc3cccc(Cl)c3)c(=O)n2C)cc1C	-1%	15%	.	-5%[59 µM]	-20%
Nc1c(C(=O)CSc2ncccn2)c(=O)[nH]c(=O)n1C1CC1	4%	18%	.	?	-23%
c1ccc2c3c([nH]c2c1)-c1[nH]ncc1CC3	?	-17%	3%	35µM*	?
O=C1CC(/C=C/c2ccco2)=Nc2ccccc2N1	-12%	17%	-23%	45µM*	-29%
Cc1ccc(N2C(S)=C(C#N)C(=O)NC23CCCCC3)cc1	-9%	19%	20µM*	28µM*	-22%[57.1 µM]
CSc1ccc(-c2nc(CSCC(=O)NCCCN3CCOCC3)c(C)o2)cc1	-3%	46%	9%	2%	-21%
COc1ccc(C(=O)c2nc3c(n2O)CCCCC3)cc1	6%	-1%	?	-107%	?
CCC(C)NCCOCCOc1ccc(C)cc1Br (stereo not given)	56µM*	?	-19%	?	2.5µM*
COc1cc(/C=N/N2CCCCC2)cc(OC)c1O	-34%	-5%	45µM*	22µM*	-26%
COc1cc(OC)nc(NC(=O)CN2CCN(c3ccc(F)cc3)CC2)n1	9%	22%	23%	-2%[12.7 µM]	-13%
COc1cccc(C(=O)NCCS(=O)(=O)NC2CCCC2)c1	14%	19%	.	32µM*	-7%
COc1ccc(Cl)cc1-c1n[nH]c(=S)n1C	24%	22%	-2%	7.9µM*	6.3µM*
CC1CC(C)CN(C(=O)CCCn2c(=S)[nH]c3ccccc3c2=O)C1 (stereo not given)	4%	10%	-11%	-10%[59 µM]	-17%
O=c1c(-c2ccccc2)c(O)c2cccc3c2n1CCC3	-38%	53%	15%	40µM*	15%
Cc1ccc(C)c(N2CCN(C(=O)c3cc4c(C)nc5ccccc5c4o3)CC2)c1	?	-10%[57 µM]	?	?	?
COC(=O)c1cc(CNC(=O)CCCSc2ccccc2)ccc1OC	2%	0%	16%	?	-11%
CCOC(=O)C(=O)C1=CN(Cc2ccccc2)C=C(C#N)C1	6%	22%	5%	?	-6%
CCOC(=O)c1c(NC(=O)c2cc(C)on2)sc(C)c1C	6%	-16%	.	3.2µM*	5%
CCCNC(=O)CCC(NS(=O)(=O)c1ccc(C)cc1)C(=O)NCCC (stereo not given)	4%	34%	15%	14%[59 µM]	-7%
O=C(O)c1cc(NS(=O)(=O)c2cccc3ccccc23)ccc1O	-2%	0%	-7%	-25%[59 µM]	-19%
COc1ccc(N2CCN(c3oc(COc4ccc(Cl)cc4)nc3C#N)CC2)cc1	3.5µM*	?	1%	?	?
CN(C)CCN(C(=O)c1ccc(S(=O)(=O)N(C)C)cc1)c1nc2cc3c(cc2s1)OCCO3	.	10%	-6%	56µM*	-15%
SMILES	BAZ2B inh	HP1b binding inh	Sfp PPTase inh	G9a block	JMJD2A Tudor inh
CC(C)CCN1CN(S(=O)(=O)c2cccs2)c2nc3ccccc3nc21	1%	23%	-5%	16µM*	-4%
CCn1c(CCCc2ccc(OC)c(C)c2)n[nH]c1=S	-11%	38%	?	.	?
COc1ccc(-c2nnc(N(C)C(=O)c3ccno3)s2)cc1	-5%	84%	-3%	-3%[59 µM]	-13%
N#Cc1c(NC(=O)CN2CCN(S(=O)(=O)c3ccc4c(c3)OCCO4)CC2)sc2c1CCC2	-31%	29%	-7%	6%[12.7 µM]	0%
CCOc1ccc(N=Cc2ccc3ccccc3c2)cc1	3%	4%	11%	17%	-9%
CC1CCN(S(=O)(=O)c2ccc(C(=O)N3CCCCC3C(=O)O)cc2)CC1 (stereo not given)	1%	16%	.	?	-15%
Oc1ccc(N2CCN(c3nnnn3-c3ccccc3)CC2)cc1	.	?	56µM*	25µM*	-21%
Cc1cc(NC(=O)CCN2C(=O)/C(=C\c3ccccc3Cl)SC2=S)no1	-6%	33%	50µM*	8%	-6%
Cc1cccc2sc(NNC(=O)c3ccc(S(=O)(=O)N4CCCC(C)C4)cc3)nc12 (stereo not given)	11%	-24%	?	25µM*	11µM*
CN(C)S(=O)(=O)c1ccc(C(=O)NC(=O)CSc2nnnn2C)cc1	.	34%	.	.	-4%
COC(=O)Cn1ccc(N(C)C)c(C#N)c1=O	-1%	28%	14%	-13%[59 µM]	0%
C=CSc1sc(Cl)c(N2CCOCC2)c1[N+](=O)[O-]	14µM*	50µM*	?	-106%[59 µM]	50µM*
COc1ccc(F)cc1S(=O)(=O)N1CCCN(S(=O)(=O)c2cc(F)ccc2OC)CC1	-20%	-17%	16%	3%[12.7 µM]	-11%[11.4 µM]
COc1ccc(CNC(=O)Cn2ccc(NC(=O)OCc3ccccc3)nc2=O)cc1	-5%	27%	.	6%[0.501 µM]	-23%
CCC(C)NC(=O)c1ccc(NC(=O)C2CCCO2)cc1 (stereo not given)	1%	25%	10%	14%[2.33 µM]	-9%
CCN(CC)CCOc1c(Br)ccc2c1sc1nc3n(c(=O)c12)CCC3	-9%	23%	0%	50µM*	-16%
Cc1ccc(Cl)cc1N1CCN(C(=O)c2ccc(CS(=O)(=O)c3ccccc3C)o2)CC1	?	-4%	.	-14%[59 µM]	-30%
COC(=O)CN1C(=O)N(c2ccccc2)C(N(O)C(=O)Nc2ccccc2)C1(C)C (stereo not given)	-39%	18%	-4%	40µM*	?
Cc1cc(C)nc(NC(=O)C(C)C)n1	5%	38%	7%	17%[2.33 µM]	4%
C=CC[n+]1c(-c2ccc(OCC)cc2)csc1NNC(=O)Nc1ccccc1	10µM*	14µM*	-17%	?	22µM*
Cc1nn(-c2ccccc2)nc1C(=O)NNC(=O)c1cccc2ccccc12	-5%	26%	24%	2%	-19%
